{"source": "the supplement of paper PMC8728848", "binders": {"B1": {"name": "SpnanA (Streptococcus pneumoniae), P62575 (protein)", "chain": "MVIEKEDVETNASNGQRVDLSSELDKLKKLENATVHMEFKPDAKAPAFYNLFSVSSATKKDEYFTMAVYNNTATLEGRGSDGKQFYNNYNDAPLKVKPGQWNSVTFTVEKPTAELPKGRVRLYVNGVLSRTSLRSGNFIKDMPDVTHVQIGATKRANNTVWGSNLQIRNLTVYNRALTPEEVQKRS"}}, "experiment_in_all_cases": "glycan array binding signal (z-score within array); higher = stronger binding", "conditions_in_all_cases": "glycan notation: IUPAC condensed, linker removed", "key": {"[1]": {"target": "Fuc(a1-2)Gal(b1-3)GlcNAc(b1-2)Man(a1-3)[Fuc(a1-2)Gal(b1-3)GlcNAc(b1-2)Man(a1-6)]Man(b1-4)GlcNAc(b1-4)GlcNAc", "summary_of_the_method": "(§1)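 The binding signal is a Z-score computed within each array and averaged over linkers. Arrays of the same protein sequence at different concentrations or buffers were also averaged together. Data originate from 3228 arrays in the Consortium for Functional Glycomics database, kept only where the protein sequence was available.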"}, "Fuc(a1-2)Gal(b1-4)GlcNAc": {"target": "Fuc(a1-2)Gal(b1-4)GlcNAc", "summary_of_the_method": "as §1"}, "[2]": {"target": "Fuc(a1-2)Gal(b1-4)GlcNAc(b1-2)[Fuc(a1-2)Gal(b1-4)GlcNAc(b1-4)]Man(a1-3)[Fuc(a1-2)Gal(b1-4)GlcNAc(b1-2)Man(a1-6)]Man(b1-4)GlcNAc(b1-4)GlcNAc", "summary_of_the_method": "as §1"}, "[3]": {"target": "Fuc(a1-2)Gal(b1-4)[Fuc(a1-3)]GlcNAc(b1-2)[Fuc(a1-2)Gal(b1-4)[Fuc(a1-3)]GlcNAc(b1-4)]Man(a1-3)[Fuc(a1-2)Gal(b1-4)[Fuc(a1-3)]GlcNAc(b1-2)Man(a1-6)]Man(b1-4)GlcNAc(b1-4)GlcNAc", "summary_of_the_method": "as §1"}, "[4]": {"target": "Fuc(a1-2)[GalNAc(a1-3)]Gal(b1-4)[Fuc(a1-3)]GlcNAc", "summary_of_the_method": "as §1"}, "[5]": {"target": "Fuc(a1-3)[Gal(b1-4)]GlcNAc", "summary_of_the_method": "as §1"}, "[6]": {"target": "Fuc(a1-3)[Gal(b1-4)]GlcNAc(b1-2)Man(a1-3)[Fuc(a1-3)[Gal(b1-4)]GlcNAc(b1-2)Man(a1-6)]Man(b1-4)GlcNAc(b1-4)GlcNAc", "summary_of_the_method": "as §1"}, "Gal(a1-3)Gal(b1-4)GlcNAc": {"target": "Gal(a1-3)Gal(b1-4)GlcNAc", "summary_of_the_method": "as §1"}, "[7]": {"target": "Gal(a1-3)Gal(b1-4)[Fuc(a1-3)]GlcNAc", "summary_of_the_method": "as §1"}, "Gal(b1-3)Gal": {"target": "Gal(b1-3)Gal", "summary_of_the_method": "as §1"}, "[8]": {"target": "Gal(b1-4)GlcNAc(b1-2)Man(a1-3)[Man(a1-6)]Man(b1-4)GlcNAc(b1-4)GlcNAc", "summary_of_the_method": "as §1"}, "[9]": {"target": "Gal(b1-4)GlcNAc(b1-3)[GlcNAc(b1-6)]Gal(b1-4)GlcNAc", "summary_of_the_method": "as §1"}, "[10]": {"target": "Gal(b1-4)GlcNAc(b1-6)GalNAc", "summary_of_the_method": "as §1"}, "Gal(b1-6)Gal": {"target": "Gal(b1-6)Gal", "summary_of_the_method": "as §1"}, "Gal6S(b1-4)Glc6S": {"target": "Gal6S(b1-4)Glc6S", "summary_of_the_method": "as §1"}, "GalNAc(a1-3)GalNAc": {"target": "GalNAc(a1-3)GalNAc", "summary_of_the_method": "as §1"}, "GlcA(b1-3)GlcNAc": {"target": "GlcA(b1-3)GlcNAc", "summary_of_the_method": "as §1"}, "[11]": {"target": "GlcNAc(b1-3)Gal(b1-3)GalNAc", "summary_of_the_method": "as §1"}, "[12]": {"target": "GlcNAc(b1-3)[GlcNAc(b1-6)]Gal(b1-4)GlcNAc", "summary_of_the_method": "as §1"}, "[13]": {"target": "GlcNAc(b1-3)[GlcNAc(b1-6)]GalNAc", "summary_of_the_method": "as §1"}, "Man(a1-2)Man(a1-3)Man": {"target": "Man(a1-2)Man(a1-3)Man", "summary_of_the_method": "as §1"}, "Man(b1-4)GlcNAc": {"target": "Man(b1-4)GlcNAc", "summary_of_the_method": "as §1"}, "[14]": {"target": "Neu5Ac(a2-3)Gal(b1-3)GalNAc6S", "summary_of_the_method": "as §1"}, "[15]": {"target": "Neu5Ac(a2-3)Gal(b1-3)GlcNAc", "summary_of_the_method": "as §1"}, "[16]": {"target": "Neu5Ac(a2-3)Gal(b1-3)[Neu5Ac(a2-3)Gal(b1-4)]GlcNAc", "summary_of_the_method": "as §1"}, "[17]": {"target": "Neu5Ac(a2-3)Gal(b1-3)[Neu5Ac(a2-6)]GalNAc", "summary_of_the_method": "as §1"}, "[18]": {"target": "Neu5Ac(a2-3)Gal(b1-4)GlcNAc(b1-2)Man", "summary_of_the_method": "as §1"}, "[19]": {"target": "Neu5Ac(a2-3)Gal(b1-4)GlcNAc6S", "summary_of_the_method": "as §1"}, "[20]": {"target": "Neu5Ac(a2-3)Gal(b1-4)[Fuc(a1-3)]GlcNAc(b1-3)Gal(b1-4)[Fuc(a1-3)]GlcNAc(b1-3)Gal(b1-4)[Fuc(a1-3)]GlcNAc", "summary_of_the_method": "as §1"}, "[21]": {"target": "Neu5Ac(a2-3)Gal6S(b1-4)GlcNAc", "summary_of_the_method": "as §1"}, "[22]": {"target": "Neu5Ac(a2-3)[Neu5Ac(a2-6)]GalNAc", "summary_of_the_method": "as §1"}, "[23]": {"target": "Neu5Ac(a2-6)GalNAc(b1-4)GlcNAc6S", "summary_of_the_method": "as §1"}, "[24]": {"target": "Neu5Ac9Ac(a2-3)Gal(b1-4)GlcNAc", "summary_of_the_method": "as §1"}}, "note": "Many of the other results were omitted from the sample, so the strongest signals are more common in it than they were.", "data": [{"binder": "B1", "values": [{"measurement": "glycan array binding signal (z-score)", "setting": "[1]", "value": -0.237}, {"measurement": "glycan array binding signal (z-score)", "setting": "Fuc(a1-2)Gal(b1-4)GlcNAc", "value": -0.29}, {"measurement": "glycan array binding signal (z-score)", "setting": "[2]", "value": -0.131}, {"measurement": "glycan array binding signal (z-score)", "setting": "[3]", "value": -0.066}, {"measurement": "glycan array binding signal (z-score)", "setting": "[4]", "value": 0.018}, {"measurement": "glycan array binding signal (z-score)", "setting": "[5]", "value": -0.28}, {"measurement": "glycan array binding signal (z-score)", "setting": "[6]", "value": -0.169}, {"measurement": "glycan array binding signal (z-score)", "setting": "Gal(a1-3)Gal(b1-4)GlcNAc", "value": -0.256}, {"measurement": "glycan array binding signal (z-score)", "setting": "[7]", "value": -0.262}, {"measurement": "glycan array binding signal (z-score)", "setting": "Gal(b1-3)Gal", "value": -0.211}, {"measurement": "glycan array binding signal (z-score)", "setting": "[8]", "value": 0.687}, {"measurement": "glycan array binding signal (z-score)", "setting": "[9]", "value": -0.29}, {"measurement": "glycan array binding signal (z-score)", "setting": "[10]", "value": -0.295}, {"measurement": "glycan array binding signal (z-score)", "setting": "Gal(b1-6)Gal", "value": -0.199}, {"measurement": "glycan array binding signal (z-score)", "setting": "Gal6S(b1-4)Glc6S", "value": -0.104}, {"measurement": "glycan array binding signal (z-score)", "setting": "GalNAc(a1-3)GalNAc", "value": -0.233}, {"measurement": "glycan array binding signal (z-score)", "setting": "GlcA(b1-3)GlcNAc", "value": 6.22}, {"measurement": "glycan array binding signal (z-score)", "setting": "[11]", "value": -0.164}, {"measurement": "glycan array binding signal (z-score)", "setting": "[12]", "value": -0.211}, {"measurement": "glycan array binding signal (z-score)", "setting": "[13]", "value": -0.222}, {"measurement": "glycan array binding signal (z-score)", "setting": "Man(a1-2)Man(a1-3)Man", "value": -0.228}, {"measurement": "glycan array binding signal (z-score)", "setting": "Man(b1-4)GlcNAc", "value": -0.307}, {"measurement": "glycan array binding signal (z-score)", "setting": "[14]", "value": 3.01}, {"measurement": "glycan array binding signal (z-score)", "setting": "[15]", "value": 3.08}, {"measurement": "glycan array binding signal (z-score)", "setting": "[16]", "value": 6.34}, {"measurement": "glycan array binding signal (z-score)", "setting": "[17]", "value": 3.24}, {"measurement": "glycan array binding signal (z-score)", "setting": "[18]", "value": 2.64}, {"measurement": "glycan array binding signal (z-score)", "setting": "[19]", "value": 3.89}, {"measurement": "glycan array binding signal (z-score)", "setting": "[20]", "value": -0.268}, {"measurement": "glycan array binding signal (z-score)", "setting": "[21]", "value": 2.91}, {"measurement": "glycan array binding signal (z-score)", "setting": "[22]", "value": 2.61}, {"measurement": "glycan array binding signal (z-score)", "setting": "[23]", "value": -0.062}, {"measurement": "glycan array binding signal (z-score)", "setting": "[24]", "value": -0.089}]}]}
